MITF act: activators of MITF-driven TRPM1 promoter reporter, primary screen, cell-based, SK-MEL-5, luciferase, single point. activation, % at 12.5 µM. 0.75% of 300,000 active. SK-MEL-5 TRPM1-promoter luciferase, 24 h; % of positive control, neutral wells = 0. AID 588334, 2011;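 active = mean activation of at least 80% with every replicate also reaching 80%; inconclusive = mean reaches 80% but some replicate falls short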
Wnt bcat act: Wnt/beta-catenin pathway activators, primary screen, cell-based, plate reader, single point; Wnt/beta-catenin reporter cell assay, activator; activation, % at 9.35 µM; 1.2% of 300,000 active; in the data active = activation above about 30%, passing the limit was not always enough; inconclusive = no clear call, values can overlap the other calls
esBAF inh: Bmi1 luciferase reporter increase in mESCs, primary screen, esBAF inhibitor project, mouse ES cells, Bmi1 luciferase knock-in, single point | 24 h; 100% = twice the neutral-well signal | reporter increase, % at 12.5 µM | 2% of 350,000 active | AID 602393, 2012; in the data active = activation above about 40%; inconclusive = no clear call, values can overlap the other calls;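 also: a rise in the Bmi1 reporter signal indicates esBAF inhibition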
Statin myotox sup: suppressors of statin myotoxicity in C2C12 myotubes, primary screen, cell-based, single point, plate reader. C2C12 myotubes + simvastatin, ATP luminescence, 48 h; scaled: DMSO 0, geranylgeraniol control 100. rescue of ATP level, % at 7.49 µM. 0.78% of 330,000 active. AID 602340, 2012;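 active = mean ATP rescue above about 67%, or every replicate alone reaching that limit, limit read from the data, passing the limit was not always enough; inconclusive = no clear call, values can overlap the other calls; inactive = mean under the limit and some replicate under it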;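 also: myotubes were challenged with 10 µM simvastatin during compound exposure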
FXN GAA850 act: FXN promoter activators, primary screen, cell-based, luciferase luminescence, HEK293 lucGAA850; HEK293 lucGAA850 FXN promoter luciferase reporter, 24 h; percent of 10 µM SAHA response; activation, % at 6 µM; 0.56% of 360,000 active;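 active = activation above the average of all compounds screened plus 3 SD, cutoff fixed separately per campaign, cut at about 7.5% in these data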
Of the large screens only hits and unclear results are named; the others gave an inactive call. Most compounds without a hit are left out; they make up all but 3.3% or so of the library.

Cn1cnc(S(=O)(=O)N2CCCCN3[C@H](CO)[C@@H](c4ccc(-c5cccc(F)c5)cc4)[C@@H]3C2)c1	none (no result: MITF act, Wnt bcat act, FXN GAA850 act)
O=C(Nc1ccc(F)cc1)N1CCc2ccccc2C1	Wnt bcat act 57 (no result: esBAF inh, Statin myotox sup)
C[C@@H]1CN([C@@H](C)CO)C(=O)c2cc(NS(=O)(=O)c3cn(C)cn3)ccc2O[C@H]1CN(C)CC1CCCCC1	none (no result: MITF act, Wnt bcat act, FXN GAA850 act)
O=C(CCCCn1c(=O)[nH]c2ccsc2c1=O)NCCc1ccccc1	Wnt bcat act 37
S=c1[nH]cc(-c2ccccc2)n1-c1ccccc1	Statin myotox sup 98
Cc1noc(C)c1NC(=O)Nc1ccc2c(c1)C(=O)N([C@@H](C)CO)C[C@@H](C)[C@@H](CN(C)S(=O)(=O)c1ccccc1)OCCCC[C@@H](C)O2	none (no result: MITF act, Wnt bcat act, Statin myotox sup, FXN GAA850 act)
COC(=O)c1ccc(CN2C(=O)NC(Cc3c[nH]c4ccccc34)C2=O)cc1 (configuration not stated)	esBAF inh 46.2
CCCCC[C@@H](O)c1cc2ccccc2c(=O)o1	esBAF inh 43.4
COc1ccc(S(=O)(=O)Nc2ccc3c(c2)CC(=O)N([C@H](C)CO)C[C@@H](C)[C@H](CN(C)C(=O)Nc2cccc4ccccc24)O3)cc1	none (no result: MITF act, Wnt bcat act, FXN GAA850 act)
CC(C)OC(=O)Cc1nc2sc(-c3ccccc3)cc2c(=O)[nH]1	esBAF inh 49.1 (no result: MITF act)
CS(=O)(=O)Nc1ccc2c(c1)[C@@H]1C[C@H](CC(=O)NCc3ccccc3)O[C@H](CO)[C@@H]1O2	none (no result: MITF act, Wnt bcat act, FXN GAA850 act)
O=C(NCc1ccco1)c1cc2c(s1)CCCCC2	esBAF inh 56.8
Brc1ccc(-c2nc(-c3ccccc3)no2)o1	Wnt bcat act 50
COCC(=O)Nc1ccc2c(c1)C(=O)N(C)C[C@H](OC)[C@H](C)CN(Cc1ccccc1)[C@@H](C)CO2	none (no result: MITF act, Wnt bcat act, FXN GAA850 act)
CC1CCC(NC(=O)Nc2cccs2)CC1 (configuration not stated)	none (no result: MITF act, Statin myotox sup)
C[C@@H]1CCCCO[C@@H](CN(C)C(=O)CCCN(C)C)[C@@H](C)CN([C@H](C)CO)C(=O)c2cc(NC(=O)c3ccccc3)ccc2O1	none (no result: MITF act, Wnt bcat act, FXN GAA850 act)
O=C(OCc1cc([N+](=O)[O-])cc2c1OCOC2)c1ccc2ccccc2n1	none (no result: esBAF inh, Statin myotox sup)
COC(=O)CSc1ncnc2scc(-c3ccccc3)c12	none
CCNC(=O)[C@H]1[C@H](CO)[C@H]2Cn3c(ccc(C4=CCCC4)c3=O)[C@@H]1N2C(=O)CC	none (no result: MITF act, Wnt bcat act, FXN GAA850 act)
COc1cccc(NC(=O)C(=S)NC2CCCCC2)c1	MITF act 84.1
CN(C)C(=O)C[C@@H]1C[C@@H]2c3cc(NC(=O)Nc4ccccc4)ccc3O[C@@H]2[C@@H](CO)O1	none (no result: MITF act, Wnt bcat act, FXN GAA850 act)
Cc1ccsc1C1NC(=O)c2c(sc3c2CCCC3)N1 (configuration not stated)	esBAF inh 49.9 (no result: Wnt bcat act)
COc1cc2c(OC(C)=O)c3c(c(-c4ccc5c(c4)OCO5)c2cc1OC)C(=O)OC3	none (no result: MITF act)
O=C(C[C@H]1C[C@@H]2c3cc(NC(=O)Nc4ccccc4F)ccc3O[C@@H]2[C@@H](CO)O1)NC1CCCC1	none (no result: MITF act, Wnt bcat act, FXN GAA850 act)
Cc1ccc2ncc(NC(=O)c3ccc(F)cc3)c(=O)n2c1	none
COc1ccc(-n2ncc3c(NCc4ccco4)ncnc32)cc1	none (no result: MITF act, Wnt bcat act, Statin myotox sup)
CCOC(=O)Nc1ccc2c3c(cccc13)-c1ccccc1-2	esBAF inh 46
Cc1ccc(NC(=O)C(=O)NCCCN2CCCC2=O)c(C)c1	none
CCCN1C[C@@H](C)[C@@H](OC)CN(C)C(=O)c2ccc(NC(=O)c3cccc(OC)c3)cc2OC[C@H]1C	none (no result: MITF act, Wnt bcat act, FXN GAA850 act)
C[C@@H](NC(=O)N(C)C[C@H]1OCc2ccccc2-c2c(n(C)c3ccccc23)C(=O)N([C@@H](C)CO)C[C@@H]1C)c1ccccc1	none (no result: MITF act, Wnt bcat act, Statin myotox sup, FXN GAA850 act)
CC(NCc1ccc2c(c1)OCO2)C(=O)NC1CCCc2ccccc21 (configuration not stated)	Statin myotox sup 99.4 (no result: Wnt bcat act)
O=C(CCn1c(=O)c2sccc2n(CC(=O)NCc2ccco2)c1=O)NCc1ccccc1	none
Cc1ccc([C@H]2C[C@H](O)[C@@H](n3cc(C4CC4)nn3)CN2Cc2cccs2)cc1	esBAF inh 47 (no result: MITF act)
O=C(c1cc2cc(Cl)ccc2o1)N1CCCCCC1	MITF act 130, esBAF inh 65

Source: PubChem
